# From PubChem BioAssay (NCATS)
# Inconclusive results are not listed. Calls of active or inactive are those of the source. Unless noted, the call rests on the fitted dose curve; in most records, active means well fitted curve in the direction sought with a large enough effect; inconclusive means small, poorly fitted or top-dose-only effect, or another doubt; inactive means no such curve, though single readings can be large; an effect the other way counts as inactive or inconclusive.
# What was measured:
# [1] = Confirmation and Secondary Assay for Modulators of Hemoglobin Beta Chain Splicing at IVS2 654 locus (AID 910);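 further: HeLa cells stably carrying EGFP split by mutant beta-globin IVS2-654 intron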
# Summary of the method: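 HeLa cells stably expressing EGFP interrupted by β-globin IVS2-654 intron, seeded overnight in Opti-MEM/2% FCS, then treated 2 days at 37 °C. Restored splicing read as total peak GFP intensity per well by laser scanning cytometry (488 nm excitation, 500–520 nm emission); 500 nM antisense PNA as control.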
# [2] = Confirmation and Secondary Assay for Modulators of Hemoglobin Beta Chain Splicing at IVS2 705 locus (AID 930);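 further: HeLa cells stably expressing the EGFP-705 splicing reporter; GFP fluorescence per well restored by corrected splicing of the IVS2-705 intron in EGFP; series mostly up to about 46 µM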
# Summary of the method: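 Secondary splice-site specificity test uses HeLa expressing CMV-driven EGFP interrupted by IVS2-705; cells were treated 2 days at 37C with 500 nM antisense PNA as positive control.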
# [3] = Cell Viability - LYMP1-002 - Assay at 16 hr (AID 948); further: potency means the concentration at half of the fitted maximal effect
# Summary of the method: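 LYMP1-002 human lymphoblastoid cells, 2500/well, were treated with compounds for 16 hr at 37 C in complete medium. Viability was read as intracellular ATP by CellTiter-Glo luminescence, and AC50 was derived from a Hill fit to concentration-response data.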
# [4] = Cell Viability - LYMP1-003 - Assay at 40 hr (AID 964); further: potency means the concentration at half of the fitted maximal effect; nearly all actives have a fitted effect of over 60% in size
# Summary of the method: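 LYMP1-003 human lymphoblastoid cells, 2500/well, preincubated 5 h at 37 C, then treated with compound for 40 h at 37 C. Intracellular ATP read by CellTiter-Glo luminescence after 30 min at room temperature; AC50 from Hill-equation fits.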
# [5] = Cell Viability - LYMP2-004 (AID 966); further: potency means the concentration at half of the fitted maximal effect; nearly all actives have a fitted effect of over 65% in size
# Summary of the method: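 Lymphoblastoid LYMP2-004 cells, 2500 per well, were preincubated for 5 hr and then treated with compound for 24 h at 37 C in complete medium. Viability was read as cellular ATP by CellTiter-Glo luminescence, and AC50 values were taken from Hill fits to concentration-response data.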
# [6] = Cell Viability - LYMP2-005 (AID 967); further: potency means the concentration at half of the fitted maximal effect
# Summary of the method: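 Human lymphoblastoid LYMP2-005 cells, 2,500 per well in complete medium, rested 5 h at 37C then compound-treated 24 h at 37C. Intracellular ATP read by CellTiter-Glo luminescence after 30 min at room temperature; AC50 from Hill-equation fits of concentration-response data.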
# [7] = Cell Viability - LYMP2-009 (AID 968); further: potency means the concentration at half of the fitted maximal effect; nearly all actives have a fitted effect of over 55% in size
# [8] = Cell Viability - LYMP2-025 (AID 976); further: potency means the concentration at half of the fitted maximal effect
# Summary of the method: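 Human lymphoblastoid LYMP2-025 cells, 2500/well, exposed 24 h at 37 C in complete medium in 1536-well qHTS. Viability as cellular ATP by CellTiter-Glo luminescence; AC50 from Hill fits of concentration-response data.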
# [9] = Cell Viability - LYMP2-002 (AID 977);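 further: potency means the concentration at half of the fitted maximal effect; compound exposure lasted 24 h at 37 °C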
# Summary of the method: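 Human lymphoblastoid LYMP2-002 cells, 2500 per well, exposed to compounds for 24 h at 37 C in complete medium; viability read as intracellular ATP by CellTiter-Glo luminescence, AC50 from Hill fits.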
# [10] = Cell Viability - LYMP1-002 - Assay at 24 hr (AID 993); further: potency means the concentration at half of the fitted maximal effect
# Summary of the method: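 Human lymphoblastoid LYMP1-002 cells (2500/well) treated 24 h at 37 °C; viability as intracellular ATP by CellTiter-Glo luminescence. Tetraoctylammonium bromide as positive control; AC50 from Hill-equation fits of qHTS concentration-response.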
# [11] = Cell Viability - LYMP1-002 - Assay at 40 hr (AID 994); further: potency means the concentration at half of the fitted maximal effect; nearly all actives have a fitted effect of over 60% in size
# Summary of the method: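 LYMP1-002 human lymphoblastoid cells (2500/well, complete medium) were treated with compounds for 40 hr at 37 C. Intracellular ATP was measured by CellTiter-Glo luminescence, and AC50 values came from Hill-equation fits of concentration-response data; tetraoctylammonium bromide was the positive control.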
# [12] = Cell Viability - LYMP2-022 (AID 987); further: potency means the concentration at half of the fitted maximal effect; nearly all actives have a fitted effect of over 55% in size
# Summary of the method: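 LYMP2-022 lymphoblastoid cells (2500/well, complete medium) were treated with compounds for 24 hours at 37 C; intracellular ATP was then read by CellTiter-Glo luminescence after 30 min at room temperature. AC50 values were derived from Hill-equation fits.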
# [13] = qHTS assay to identify small molecules that stimulate interleukin-8 (IL-8) secretion (AID 651758; active means well fitted activation curve with a large enough effect in the signal ratio; the % refers to the signal ratio; further: potency means the concentration at half of the fitted maximal effect)
# Summary of the method: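 THP-1 cells (2000/well) exposed to compound 16 h at 37 C; secreted IL-8 then detected by HTRF with cryptate- and XL665-labelled anti-IL-8 antibody pair after 1-3 h at room temperature.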
# [14] = qHTS assay for small molecule antagonists of the retinoid-related orphan receptor gamma (ROR-gamma) signaling pathway - cell viability counter screen (AID 720652; active means well fitted curve in the direction sought with a large enough effect in the repeat runs; an effect the other way counts as inactive or inconclusive;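 further: potency means the concentration at half of the fitted maximal effect; compound exposure lasted 16 hr before ATP read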)
# Summary of the method: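 CHO cells carrying TET-inducible ROR and RORE-luciferase reporter, plated 5 hr, then dosed with compound plus doxycycline. After 16 hr at 37 C, viability read as intracellular ATP by CellTiter-Glo luminescence.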
smiles,measurement,setting,value
CN1Cc2c(ccc3c2OCO3)C2C(O)Cc3cc4c(cc3C21)OCO4 (configuration not stated),Potency,[1],inactive
same,outcome,[2],inactive
O=Nc1ccc(Nc2ccccc2)cc1,Potency,[3],10 µM (active)
same,Potency,[4],7.94 µM (active)
same,Potency,[5],7.94 µM (active)
same,Potency,[6],10 µM (active)
same,Potency,[7],7.94 µM (active)
same,Potency,[8],10 µM (active)
same,Potency,[9],5.01 µM (active)
same,Potency,[10],7.94 µM (active)
same,Potency,[11],12.6 µM (active)
c1cc(OCC2CO2)cc(OCC2CO2)c1 (configuration not stated),Potency,[5],20 µM (active)
same,Potency,[7],39.8 µM (active)
same,Potency,[8],50.1 µM (active)
same,Potency,[9],39.8 µM (active)
same,Potency,[12],31.6 µM (active)
same,Potency,[13],42.2 µM (active)
C=CC(=O)OCC(CO)(COC(=O)C=C)COC(=O)C=C,Potency,[4],3.98 µM (active)
same,Potency,[6],2.51 µM (active)
same,Potency,[10],3.98 µM (active)
same,Potency,[11],5.01 µM (active)
C=C1CC[C@H](O)C/C1=C/C=C1\CCC[C@]2(C)[C@@H]([C@H](C)CCCC(C)C)CC[C@@H]12,Potency,[14],66.8 µM (active)
